Bioassay records as filed in PubChem BioAssay.
Sm TGR block = inhibitors of Schistosoma mansoni thioredoxin glutathione reductase; Q962Y6; purified TGR, DTNB reduction, TNB absorbance 405 nm; Potency, µM (highest dose often 114 µM), inactives show at the top dose activity change, negative = inhibition, actives largely listed as inhibitors; actives 3% (n = 360,000); AID 485364; active = well fitted inhibition curve with a large enough effect; inconclusive = small, poorly fitted or top-dose-only effect; inactive = no such curve, though single readings can be large or run the other way; also: nearly all actives have a fitted effect of over 60% in size
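First, TGR (20 nM dispensed) and NADPH were mixed with compound. Second, a 15 min room-temperature incubation followed. Third, further NADPH and then DTNB were added to start the reaction. Finally, TNB absorbance was monitored kinetically.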
FMDV antiviral = blocks foot and mouth disease virus. actives 1.2% (n = 410,000). Potency, µM (highest dose often 57.9 µM), for inactives: at the top dose activity change, negative = inhibition, usual class: inhibitors. AID 1159524. FMDV antiviral cell-based qHTS; calls by dose curve; tested in HEK293T cells; also: read-out not given here; nearly all actives have a fitted effect of over 45% in size
Marburg entry inh = inhibitors of Marburg virus binding or cell entry | Marburg virus pseudotyped entry inhibition, cell reporter | Potency, µM (doses to about 37.8 µM), for the others: at the top dose activity change, negative = inhibition, most hits filed as inhibitors | actives 1.8% (n = 300,000) | AID 540276; calls by dose curve; tested in HEK293 cells
VACV Venus inh = vaccinia inhibition (Venus reporter) | Vaccinia virus Venus reporter expression, fluorescence | Potency, µM (highest dose often 36.5 µM), without a hit: at the top dose activity change, negative = inhibition, actives largely listed as inhibitors | actives 0.46% (n = 330,000) | AID 720580; calls by dose curve; tested in A549 cells; also: nearly all actives have a fitted effect of over 30% in size
Lassa entry inh = Lassa virus entry inhibition. Lassa virus pseudotype entry inhibition, cell reporter. Potency, µM (doses to about 37.9 µM), for inactives: top-dose activity change, negative = inhibition, actives largely listed as inhibitors. actives 1.2% (n = 300,000); calls by dose curve; tested in HEK293 cells; also: nearly all actives have a fitted effect of over 50% in size
Vaccinia mCherry = vaccinia inhibition (mCherry reporter) | AID 720579 | actives 0.63% (n = 310,000) | Potency, µM (highest dose often 36.5 µM), inactives show at the top dose activity change, negative = inhibition, hits mostly inhibitors | Vaccinia virus mCherry reporter infection, fluorescence; calls by dose curve; tested in A549 cells; also: nearly all actives have a fitted effect of over 35% in size
An asterisk follows results filed as active; i = inactive; ? = inconclusive; nt = no result shown; [ ] = another dose, or the depositor's remark. Hits are enriched below; roughly 5.4% of the tested compounds scored in any of these assays. % is scaled to controls: 0 for no effect and ±100 for the full control effect; potency is read from the fitted curve at half-maximal effect.

SMILES	Sm TGR block	FMDV antiviral	Marburg entry inh	VACV Venus inh	Lassa entry inh	Vaccinia mCherry
CCN(CC)S(=O)(=O)c1ccc2nc(CCl)[nH]c2c1	39.8µM*	-28.5%	-11.0%	-17.3%	-5.0%	-5.3%
COC(=O)C1=C(C)N(Cc2ccccc2)C(=NCc2ccc(OC)cc2)NC1c1cccc(F)c1 (stereo not drawn)	nt	nt	-1.3%[14.2 µM]	nt	nt	nt
C[C@](N)(Cc1ccc(O)c(O)c1)C(=O)O	22.4µM*	-4.5%	?	-8.9%	?	-5.2%
COc1ccc2sc(-c3ccccc3OC)c(-c3ccc(OCCN(C)C)cc3)c2c1	nt	-4.2%	nt	-17.4%	nt	-19.8%
COc1ccc(NS(=O)(=O)c2ccc3nc(COc4cccc5ccccc45)[nH]c3c2)cc1	-9.0%	-20.3%	14.6µM*	?	?	-26.4%
O=C(CCS(=O)(=O)c1cccc2nonc12)Nc1c(F)cccc1F	11.2µM*	3.2%	-7.6%[46.1 µM]	-10.2%	7.8%[46.1 µM]	-11.7%
CCOC(=O)c1[nH]c(=O)[nH]c1CSc1nc(C)cc(C)n1	35.5µM*	6.7%	0.7%	-5.3%	9.7%	nt
Nc1cccc(Nc2nc(OC(C(F)(F)F)C(F)(F)F)nc(OC(C(F)(F)F)C(F)(F)F)n2)c1	11.9%	-23.8%	?	28.2µM*	?	-33.2%[1.46 µM]
CCN(CC)S(=O)(=O)c1ccc2oc(C(=O)NCC3COc4ccccc4O3)c(C)c2c1 (stereo not drawn)	-0.1%	?	?	nt	23.1µM*	nt
CN(C)CCCNc1ncnc2oc(-c3ccccc3)c(-c3ccccc3)c12	12.4%	-22.7%	8.91µM*	?	?	-19.2%
COC(=O)C(N)Cc1ccc(O)c(O)c1 (stereo not drawn)	7.94µM*	0.7%	10.0%	0.9%	14.3%	4.7%
CCc1ccn2cc(-c3ccc4c(c3)OCO4)nc2c1	-3.7%	8.91µM*	?	-16.8%	0.891µM*	-22.3%
C=CCN=c1scc(-c2ccco2)n1/N=C/c1ccc(O)c(O)c1O	0.0%	?	5.7%[46.1 µM]	-9.4%	-21.9%	-22.2%
COc1ccc2cc(-c3c(-c4ccncc4)nc(-c4ccc(S(C)(=O)=O)cc4C)n3C)ccc2c1	nt	nt	nt	nt	7.91µM*	nt
COc1cc2c(C(=O)NCc3ccc(C)o3)cn(CC(C)C)c(=O)c2cc1OC	10µM*	-13.4%	?	-9.4%	-4.7%	-19.6%
O=C1[C@H]2[C@H]3[C@H](O)[C@H](O)C/C(=N\OCc4ccccc4)[C@@H]3CC[C@H]2C(=O)N1C1CCCCC1	nt	nt	-13.6%[14.2 µM]	nt	nt	nt
COc1ccc(NC(=O)C[C@H]2C(=O)N(Cc3ccccc3)C[C@@H]2Cc2ccccc2)cc1	nt	-8.1%	nt	?	?	-29.1%
Cc1ccc(S(=O)(=O)N2CCOC23CCN(C(=O)c2ccc(Cl)cc2Cl)CC3)cc1	7.94µM*	-24.1%	nt	nt	nt	nt
C=CCn1c(CCC(=O)O)ccc1-c1ccc(OC)cc1	44.7µM*	nt	29.0%	-4.2%	-1.1%	i
O=C1C=C(N2CCCCC2)c2ccccc2C1=O	nt	22.4µM*	?	?	8.91µM*	?
Cc1ccc(CNC(=O)Nc2cn(CC(C)C)c(=O)c3ccccc23)cc1	-2.0%	-8.8%	nt	-4.4%	9.2%[46.1 µM]	4.7%
COc1ccccc1CNCC(O)Cn1c2ccccc2c2ccccc21 (stereo not drawn)	-1.4%	?	8.2µM*	nt	16.4µM*	nt
COc1ccc(N2C(=O)/C(=C/c3cccs3)NC2=S)cc1	-25.5%	-8.6%	?	-7.2%	0.1%	-6.3%
CC(C)c1ccc(NC(=O)CN2C(=O)COc3ccc(S(=O)(=O)N4CCCCC4)cc32)cc1	1.0%	24.2%	nt	-15.1%	-0.9%[46.1 µM]	-12.3%
Cn1c(Oc2ccc(F)cc2)nc2c1c(=O)n(Cc1ccccc1Cl)c(=O)n2C	11.1%	17.8µM*	?	3.8%	?	-14.9%
SMILES	Sm TGR block	FMDV antiviral	Marburg entry inh	VACV Venus inh	Lassa entry inh	Vaccinia mCherry
CN(C)CCCNC(=O)c1ccc(-c2nc(-c3ccc(Cl)cc3)cs2)cc1	18.9%	37.1%	?	22.4µM*	?	?
COCCCNc1ncnc2sc(C(=O)N3CCOCC3)c(C)c12	nt	-11.0%	nt	-4.0%	nt	-15.6%
Cc1ccc(OCCn2nnc3sc4c(c3c2=O)CCC(C)C4)cc1 (stereo not drawn)	-1.5%	2.4%	?	-9.6%	-5.8%[46.1 µM]	-12.3%
COc1ccc(/C=C2\CCCc3c2nc2ccccc2c3C(=O)O)cc1OC	20µM*	nt	nt	nt	nt	nt
CCOC(=O)c1ccc(N2C(=O)CC(N3CC=C(c4ccc(F)cc4)CC3)C2=O)cc1 (stereo not drawn)	5.62µM*	5.6%	12.0%	6.0%	1.2%	-12.3%
CCC(C)(C)NC(=O)C1CCN(S(=O)(=O)c2c(C)noc2/C=C/c2ccc(C)cc2)CC1	-1.5%	-14.0%	nt	-13.1%	-18.3%[46.1 µM]	-12.7%
COc1cc(/C=N/Nc2nc(-c3ccc(S(=O)(=O)N(C)C)cc3)cs2)ccc1O	-19.9%	35.5µM*	nt	nt	nt	nt
CCCOc1ccc(CS[C@@H](CC(=O)O)C(=O)O)cc1	nt	nt	16.7%	nt	nt	nt
COc1ccc(N/C=C2/CCCCC2=O)cc1	39.8µM*	28.3%	18.7%	nt	?	nt
Cc1ncc2c(c1CNC(=O)c1ccccc1F)CCN(C(=O)c1[nH]c3ccc(Cl)cc3c1C)C2	nt	?	nt	-2.9%	nt	0.8%
Cc1ccc([C@@H]2[C@@H]3C(=O)N(C)C(=O)[C@@H]3[C@]3(C)C(=O)N(Cc4ccccc4)CC(=O)N23)o1	44.7µM*	24.8%	nt	-10.9%	nt	-12.2%
O=C1N(Cc2ccccc2Cl)c2ccccc2C1(O)c1c[nH]c2ccccc12 (stereo not drawn)	5.2%	-21.2%	3.4%[46.1 µM]	-6.4%	-21.1%[46.1 µM]	-4.4%
CC1=C(/C=C/C(C)=C\C=C\C(C)=C\C(=O)O)C(C)(C)CCC1	nt	-13.4%[6.7 µM]	5.2%	-2.5%[3.33 µM]	nt	-5.3%
O=C1C[C@H]2C=CCc3cccc(c32)CN1Cc1ccc(Cl)cc1	nt	nt	nt	-11.5%	nt	-0.5%
COc1ccccc1NC(=O)CSc1nc2c(oc3ccccc32)c(=O)n1-c1ccc(C)cc1	0.9%	-20.6%	?	-2.4%	nt	-14.2%
Cc1cnc(SCC2CCCO2)nc1C1CCCN(Cc2nc(-c3ccccc3)cs2)C1 (stereo not drawn)	nt	-15.9%	nt	-8.1%	nt	-12.1%
COc1cc(/C=C(\NC(C)=O)C(=O)NC(C)(C)C)ccc1OC(C)=O	-5.3%	-8.8%	1.8%	-13.8%	-4.6%	-19.7%
CC1CN(Cc2cccn2-c2cccnc2)Cc2cc(Cl)ccc2O1 (stereo not drawn)	nt	-12.5%	nt	1.9%	nt	-10.4%
COC(=O)c1cnn(-c2nc(OC)cc(OC)n2)c1C	1.6%	-9.7%	17.5%	3.3%	6.0%	-4.3%
Cc1ccc(C2(c3ccc(C)cc3)CC2C(=O)NCc2cccnc2)cc1 (stereo not drawn)	nt	-12.7%	-0.5%	-24.5%	-17.6%	-12.4%
CC1(C)CN(C2CCCCC2)C(=O)[C@@H]1CC(=O)Nc1ccccc1	nt	nt	nt	nt	1.7%[46.1 µM]	nt
CCN(CC)c1ccc(/C=N/NC(=O)c2cccc(S(=O)(=O)N3CCOCC3)c2)cc1	5.0%	14.1µM*	8.3%	-9.3%	-36.5%	-13.9%
Clc1cccc[n+]1CCCCCC[n+]1ccccc1Cl	nt	nt	nt	-4.7%	nt	-8.8%
CCN(C(=O)c1cn(CC)c(=O)c2cc(OC)c(OC)cc12)c1ccc(C)c(C)c1	-2.3%	-12.8%	-14.0%[46.1 µM]	-6.6%	-18.1%[46.1 µM]	-12.7%
Cc1nonc1CN(C)C(=O)C1CC12CCN(C(=O)/C=C/c1cccc(Cl)c1)CC2 (stereo not drawn)	nt	-14.9%	nt	-10.1%	nt	-0.1%
CCCCN(C)CCNC(=O)c1ccc2c(=O)n(CCc3ccccc3)c(=O)[nH]c2c1	3.5%	-4.6%	-12.6%[46.1 µM]	5.3%	?	-1.5%
C[C@@H]1CC[C@H]2C(=O)N3[C@@H](CC[C@@H](C)[C@@H]3c3ccc(-c4ccco4)cc3)C(=O)N2[C@@H]1c1ccc(-c2ccco2)cc1	nt	nt	-1.7%[14.2 µM]	nt	?	nt
COc1ccc(NC(=O)Cn2c(=O)n(Cc3nc(-c4ccccc4)no3)c(=O)c3ccccc32)cc1Cl	-14.1%	0.0%	nt	-29.2%	4.9%[46.1 µM]	?
Cc1noc(C)c1CC(=O)N1CCOc2c(cc(-c3nc4ccccc4s3)cc2OC2CCOC2)C1 (stereo not drawn)	nt	-8.7%	nt	-2.6%	nt	-3.8%
